Experimental data as given in PubChem BioAssay.
Calls of active or inactive are those of the source. Unless noted, no rule for the calls is given here.

What was measured:
[1] = system: XIP peptide (Xip251-270) binding; experiment: XIP fragment 251-270 binding compounds – biochemical, small-molecule microarray, fluorescence 635/667 nm, 0.1 µg/mL protein, primary screen (AID 1182); conditions: fluorescent protein binding, 635 nm, higher = more signal, called active from +8 up or from −8 down
XIP peptide (Xip251-270) = experiment: compounds binding XIP fragment 251-270 – biochemical, small-molecule microarray, fluorescence 635/667 nm, 0.5 µg/mL protein, primary screen (AID 1183); conditions: fluorescence 635 nm, higher = more signal
[2] = blood-stage malaria parasite viability loss – strain 3D7, DAPI fluorescence, 100 nL, primary screen (AID 1184);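 also: parasites grown inside human red blood cells in medium with human serum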; conditions: P. falciparum 3D7 growth, 3 d, higher = more signal
[3] = biological target: Homeobox protein Hox-A13 (Mus musculus) (UniProt Q62424); experiment: disruptors of Hoxa13 oligonucleotide interaction – biochemical, fluorescence polarization, labeled oligonucleotide, primary screen (AID 1185); conditions: Hoxa13:DNA binding, 15 min, higher = more signal, called active from +8 up or from −8 down
[4] = blockers of DNA damage checkpoint Chk1 activation – imaging, HeLa, hydroxyurea, phospho-Chk1 antibody, percent positive cells, primary screen (AID 1186); conditions: hydroxyurea-induced phospho-Chk1 immunofluorescence imaging, higher = more signal
[5] = blockers of DNA damage checkpoint Chk1 activation – imaging, HeLa, hydroxyurea, phospho-Chk1 nuclear intensity, primary screen (AID 1187); conditions: hydroxyurea-induced phospho-Chk1 immunofluorescence imaging, higher = more signal

Sequence of Homeobox protein Hox-A13 (Mus musculus) (Q62424 whole entry, looked up): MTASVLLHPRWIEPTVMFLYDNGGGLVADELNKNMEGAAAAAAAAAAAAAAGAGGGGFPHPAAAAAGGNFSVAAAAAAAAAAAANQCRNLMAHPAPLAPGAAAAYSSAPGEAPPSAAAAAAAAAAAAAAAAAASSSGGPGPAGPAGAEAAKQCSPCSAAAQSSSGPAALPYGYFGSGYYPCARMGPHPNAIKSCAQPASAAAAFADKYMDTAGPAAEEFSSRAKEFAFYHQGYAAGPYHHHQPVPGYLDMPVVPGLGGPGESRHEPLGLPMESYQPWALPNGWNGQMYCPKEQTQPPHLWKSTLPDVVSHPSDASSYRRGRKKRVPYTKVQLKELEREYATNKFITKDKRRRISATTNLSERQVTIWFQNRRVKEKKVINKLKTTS

Row | Structure (SMILES) | composite z-score [1] | composite z-score (XIP peptide (Xip251-270)) | z-score [2] | z-score [3] | z-score [4] | z-score [5]
1 | C=CCOC(=O)[C@H]1[C@@H]2C(=O)O[C@@H](c3ccccc3)[C@@H](c3ccccc3)N2[C@@H](c2ccc(OCCOC(=O)[C@H]3C[C@H]4C(=O)NCC(=O)N4[C@H]3c3cccc(OCCO)c3)cc2)[C@]12C(=O)Nc1ccc(I)cc12 | 0.585 (inactive) | 0.649 | -1.8 | 0.871 (inactive) | -1.38 (inactive) | -1.12 (inactive)
2 | C[C@]1(C(=O)NCC(F)(F)F)c2ccccc2C(=O)N(Cc2cc(C(F)(F)F)cc(C(F)(F)F)c2)[C@H]1c1ccc(CO)cc1 | 0.0939 (inactive) | 0.21 | 0.528 | -3.48 (inactive) | -0.496 (inactive) | -0.308 (inactive)
3 | CCCNC(=O)[C@@]1(Sc2ccc(C)cc2)CC(=O)N(Cc2cc(C(F)(F)F)cc(C(F)(F)F)c2)[C@@H]1c1ccc(CO)cc1 | -0.0515 (inactive) | 0.136 | -1.1 | -0.323 (inactive) | -0.0515 (inactive) | 0.0821 (inactive)
4 | COCCOC(=O)N1C(=O)[C@@]2(c3ccccc31)[C@H](C(=O)Nc1nc3ccccc3s1)[C@H]1C(=O)O[C@H](c3ccccc3)[C@H](c3ccccc3)N1[C@@H]2c1ccccc1OCCO | 0.238 (inactive) | 0.801 | -1.68 | -0.587 (inactive) | 0.152 (inactive) | 0.367 (inactive)
5 | OCCCc1cc[n+](Cc2cc3c(cc2Br)OCO3)cc1 | 0.0084 (inactive) | 0.579 | -1.96 | -2.45 (inactive) | -0.0355 (inactive) | 0.0561 (inactive)
6 | COC(=O)[C@@]1(Cc2ccc(F)cc2)[C@H]2c3cc(C(=O)N4CCCC4)n(CCc4c[nH]c5cc(F)ccc45)c3C[C@H]2CN1C(=O)c1ccccc1 | 0.0421 (inactive) | 0.684 | -1.4 | -2.5 (inactive) | -0.332 (inactive) | -0.589 (inactive)
7 | C=C(COC)/C(=C/C[C@@H](OC(=O)c1ccncc1)c1ccccc1OCCO)c1cnc2ccccc2c1 | 0.882 (inactive) | 0.745 | -3.1 | -4.25 (inactive) | 0.112 (inactive) | -0.291 (inactive)
8 | COCCOC(=O)N1C(=O)[C@@]2(c3cc(C#CCCO)ccc31)[C@H](C(=O)N1CCN(c3ncccn3)CC1)[C@H]1C(=O)O[C@H](c3ccccc3)[C@H](c3ccccc3)N1[C@@H]2c1ccc(OCCO)cc1 | 0.472 (inactive) | 0.838 | -2.04 | 0.211 (inactive) | -0.0621 (inactive) | -0.0646 (inactive)
9 | C=CC[C@]1(C(=O)NCC(O)CO)N=C(c2ccc(OCCCO)cc2)O[C@H]1c1ccccc1CN=[N+]=[N-] (stereo not given in full) | 0.513 (inactive) | -0.201 | -2.5 | -3.62 (inactive) | -0.116 (inactive) | -0.482 (inactive)
10 | C=C(CC1([C@@H](NP(=O)(c2ccccc2)c2ccccc2)[C@H]2C[C@@H]2CCCC)CC1)c1cccc(OC)c1 | -0.68 (inactive) | -0.207 | -0.0814 | -1.55 (inactive) | 0.731 (inactive) | 0.788 (inactive)
11 | C=C1C(=O)C=C2CN(C(=O)c3ccccc3)[C@@](Cc3ccc(F)cc3)(C(=O)OC)[C@@H]12 | 0.741 (inactive) | 0.459 | -1.59 | -4.76 (inactive) | -2.23 (inactive) | -3.76 (inactive)
12 | [N-]=[N+]=Nc1ccccc1C[C@]1(C(N)=O)COC(c2ccc(OCCCO)cc2)=N1 | 0.29 (inactive) | 0.546 | -1.88 | -4.74 (inactive) | -0.393 (inactive) | -0.137 (inactive)
13 | C[C@]12C(=O)N(CCO)[C@@H]3C(=O)N(c4ccc(Cl)cc4)CC=CC31O[C@@H]1/C=C\CCCOC(=O)C12 (stereo not given in full) | -0.0502 (inactive) | 0.913 | -1.39 | -3.46 (inactive) | 0.245 (inactive) | 0.129 (inactive)
14 | CCCCC=C[C@@H](NC(=O)C(C)(C)C)c1ccccc1 | 1.38 (inactive) | 0.324 | -0.501 | -0.258 (inactive) | 0.579 (inactive) | -0.124 (inactive)
15 | C=CC[C@]1(C(N)=O)N=C(c2ccc(OCCCO)cc2)O[C@H]1c1ccccc1N=[N+]=[N-] | 1.26 (inactive) | 0.688 | -1.98 | -5.2 (inactive) | -0.37 (inactive) | -0.532 (inactive)
16 | COC(=O)[C@@]1(Cc2ccccc2)[C@H]2c3cc(C(=O)N(C)C)n(CCF)c3C[C@H]2CN1C(=O)c1ccccc1 | 1.3 (inactive) | -0.504 | -0.684 | -4.95 (inactive) | -0.441 (inactive) | -0.748 (inactive)
17 | C=CC[C@@]1(C(=O)NCCCOC)N=C(c2ccc(OCCCO)cc2)O[C@@H]1c1ccccc1CN=[N+]=[N-] | 0.204 (inactive) | 0.44 | -2.25 | -5.2 (inactive) | -0.551 (inactive) | -0.721 (inactive)
18 | C=C(C(=O)CC[C@@H](OC(=O)c1cccnc1)c1cccc(OCCO)c1)C(C)C | -0.0726 (inactive) | 0.61 | -2.56 | -3.51 (inactive) | -0.361 (inactive) | 0.519 (inactive)
19 | CC(C)N1CC=CC23O[C@@H]4/C=C\CCCOC(=O)C4[C@H]2C(=O)N(C(C)CO)[C@@H]3C1=O (stereo not given in full) | -0.0835 (inactive) | 0.0575 | 0.261 | -4.1 (inactive) | -1.36 (inactive) | -0.988 (inactive)
20 | COCCOC(=O)N1C(=O)[C@@]2(c3cc(C#CCCO)ccc31)[C@H](c1ccc(O)cc1)N1[C@H](c3ccccc3)[C@H](c3ccccc3)OC(=O)[C@H]1[C@@H]2C(=O)NC[C@H](O)c1ccccc1 | 0.395 (inactive) | 0.859 | 0.0019 | -2.51 (inactive) | 0.0615 (inactive) | 0.345 (inactive)
